# Hits are enriched below; roughly 3.9% of the tested compounds scored in any of these assays.
# FBA Mtb inh – Mtb FBA enzyme inhibitors, primary screen, biochemical, fluorescence, strain H37Rv; Fructose-bisphosphate aldolase (Mycobacterium tuberculosis (strain ATCC 25618 / H37Rv)), …; purified M. tuberculosis FBA, fluorescence read-out; inhibition, % at 1 µM; 2.3% of 360,000 active; in the data active means inhibition above about 27%;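 further: 0% = vehicle and 100% = reference inhibitor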
# Target sequence (P9WQA3 whole entry, looked up): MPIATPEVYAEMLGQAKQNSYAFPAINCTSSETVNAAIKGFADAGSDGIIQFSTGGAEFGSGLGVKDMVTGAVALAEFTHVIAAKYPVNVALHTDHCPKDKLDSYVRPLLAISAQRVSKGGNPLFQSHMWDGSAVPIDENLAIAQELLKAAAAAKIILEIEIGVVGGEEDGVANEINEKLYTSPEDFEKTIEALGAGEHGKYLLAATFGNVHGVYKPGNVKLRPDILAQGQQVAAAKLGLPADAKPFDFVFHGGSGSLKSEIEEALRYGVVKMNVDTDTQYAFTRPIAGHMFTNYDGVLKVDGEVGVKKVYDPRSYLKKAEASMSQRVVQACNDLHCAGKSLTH
# 3CLpro inhibitor – SARS-CoV 3CLpro protease inhibitors, primary screen, biochemical, quenched FRET. inhibition, % at 6 µM. Replicase polyprotein 1ab (Severe acute respiratory syndrome coronavirus), P0C6X7. 0.14% of 290,000 active. recombinant SARS-CoV 3CLpro, quenched FRET peptide cleavage; in the data active means inhibition above about 12%
# BH1578 lux ind – inducers of Vibrio cholerae quorum light production without autoinducers, primary screen, BH1578 luxS cqsA deficient, single point; activation, % at 18.7 µM; 0.16% of 350,000 active; V. cholerae BH1578 lux reporter, luminescence, 6 h; AID 588436, 2011; in the data active means activation mostly above about 9.7%, no sharp cut-off
# PrPC TRFRET – inhibitors of human cell surface prion protein PrPC, primary screen, cell-based, TR-FRET; TR-FRET read-out; inhibition, % at 13.8 µM; 0.43% of 370,000 active; in the data active means inhibition above about 24%; further: 0% = median of the test wells and 100% = reference compound wells
# GDH-TPI counter – GDH-TPI coupling enzyme inhibitors, primary screen, artefact control for M. tuberculosis FBA inhibitor project, biochemical, absorbance, full deck. GDH-TPI coupled enzyme counterscreen, NADH absorbance. inhibition, % at 4.8 µM. 1.2% of 360,000 active. AID 588335, 2011; in the data active means inhibition above about 30%;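 further: 0% = DMSO wells and 100% = wells lacking the enzyme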
# The depositor's hits bear a star; i = inactive; . = no result shown; + = active, no number.
SMILES,FBA Mtb inh,3CLpro inhibitor,BH1578 lux ind,PrPC TRFRET,GDH-TPI counter
CC(=O)c1c(C)n(CCO)c2ccc(O)cc12,-3,2,-4,4,14
COc1cccc(C2/C(=C(\O)c3ccc4c(c3)OCCO4)C(=O)C(=O)N2Cc2cccnc2)c1 (stereo not drawn),5,0,0,3,32*
Cc1onc(-c2ccccc2)c1C(=O)Nc1nnc(C(C)C)s1,-1,1,i,9,1
CCCc1ccc(-c2cc(NC(=O)Cc3c(C)[nH]c4ccccc34)ccc2N(C)c2cccnc2)cc1,.,.,.,17,.
C=CCc1cc(/C=C2/NC(=S)NC2=O)cc(OC)c1O,-11,4,-1,-17,16
CC(=O)Oc1ccc(-c2cccc(C(=O)O)c2)cc1,5,6,i,5,14
C=CCn1c(=O)/c(=C/c2ccc(Cl)cc2)s/c1=C(\C#N)c1nnc2n1CCCCC2,-2,.,i,-3,33*
CCCCc1nc(C(N)=O)c2[nH]c(=O)n(-c3ccccc3F)c2n1,136*,-4,0,.,5
C=CCN(c1ccccc1)S(=O)(=O)c1cccc(C(=O)N(CC)CC(=O)Nc2c(F)cccc2F)c1,-2,-1,i,5,-2
CC(=O)Nc1c(S(=O)(=O)c2ccccc2)c2nc3ccccc3nc2n1Cc1ccccc1,148*,3,i,1,11
N#Cc1cccc(C(=O)C(=O)N2CCN(c3ccccc3)CC2)c1,.,.,.,5,.
CCN(CC)c1ccc(-c2nnc(SCC(=O)N(CCOC)c3c(N)n(CC(C)C)c(=O)[nH]c3=O)o2)cc1,-2,.,i,8,47*
COc1cc(CN2CCN(C(C)C)C(CCO)C2)ccc1OCc1ccccc1 (stereo not drawn),-1,-1,0,-9,8
COc1ccc(C(=O)COc2ccc(F)cc2)c(O)c1,1,0,2,3,5
Oc1cccc2ccc(/C=C/c3cccs3)nc12,-2,0,0,-19,31*
CCN1CCCC1CNc1ncnc2c1[nH]c1ccc(Cl)cc12 (stereo not drawn),10,-2,-1,-6,5
COc1cc2c(cc1OC)-c1cc(OCCN3CCOCC3)nc(=O)n1CC2,+,-1,-3,-5,32*
Cc1ccc(Nc2ccc(C(=O)O)cc2N)cc1,.,-3,.,1,.
CC(C)n1c(=O)c2ccccc2n1Cc1cn(CCc2c[nH]c3ccccc23)nn1,5,.,.,4,.
COc1ccccc1C1C(C(C)=O)=C(O)C(=O)N1c1ccc(O)cc1 (stereo not drawn),-1,-1,0,1,42*
Cc1ccc(Oc2coc3cc(OC(=O)c4cccs4)ccc3c2=O)cc1,10,-5,i,6,-3
O=c1oc2c(CN3CCOCC3)c(O)ccc2c2c1CCCC2,+,-5,-1,4,29
CCc1nonc1NC(=O)c1oc2ccccc2c1C,-3,0,0,8,0
O=C(Nc1cc(S(=O)(=O)N2CCOCC2)ccc1N1CCCC1)c1ccccc1C(F)(F)F,.,.,.,3,.
Cc1ccc(S(=O)(=O)N(C)C)cc1NC(=O)COC(=O)c1sc2cc(Cl)ccc2c1Cl,1,2,0,8,5
SMILES,FBA Mtb inh,3CLpro inhibitor,BH1578 lux ind,PrPC TRFRET,GDH-TPI counter
COc1cc(OC)nc(NC(=O)CS(=O)(=O)c2ccccc2)n1,0,1,33*,2,5
COc1ccc(NS(=O)(=O)c2ccc3oc(=O)c4[nH]c(=O)c(=O)n(C)c4c3c2)cc1,3,-4,0,0,34*
COc1cc2c(cc1OC)C(CCc1ccccc1)=NCC2,158*,2,i,-3,24
CC(=O)C1=C(C)N(Cc2ccc(Br)cc2)C(=S)NC1c1ccc(F)cc1 (stereo not drawn),.,.,.,0,.
CCOC(=O)c1cc2c(=O)n3ccccc3nc2n(CCOC)c1=NC(=O)C(C)(C)C,+,1,0,-6,-8
CC(C)Cn1c(-c2cccs2)nc2nc3ccccc3nc21,+,1,1,-29,19
Cc1ccc(/C=C2\C(=N)N3N=C(CC(=O)N4CCOCC4)SC3=NC2=O)o1,5,-2,0,-6,45*
Cc1cccn2c(=O)c3cc(C(=O)NCCc4ccccc4)c(=N)n(CC4CCCO4)c3nc12 (stereo not drawn),119*,2,0,-16,1
CCOC(=O)N1CCc2c(sc3nc4n(c(=O)c23)N=C(C)CS4)C1,10,-3,-8,-8,31*
COC(=O)c1cc2nc(-c3ccccc3)cc(C)n2n1,10,4,1,-8,-2
O=C(N/N=C/c1ccc[nH]1)c1cccnc1,0,2,1,-3,45*
COc1ccc(OC)c(Cc2nnc(CCC(=O)NC3C4CC5CC(C4)CC3C5)o2)c1 (stereo not drawn),-3,0,0,8,-4
O=C(c1ccc(O)cc1)c1ccc(O)cc1O,1,1,i,11,35*
Cc1nc(-c2ccccc2)sc1-c1ccnn1C,124*,-1,0,-7,2
O=C(Nc1nnc(S(=O)(=O)N2CCCC2)s1)c1cccc([N+](=O)[O-])c1,3,-1,0,.,39*
CC(C)(C)OC(=O)[C@H](Cc1ccccc1)NC(=O)c1nc[nH]c1C(=O)N[C@@H](Cc1ccccc1)C(=O)OC(C)(C)C,0,.,i,12,16
Nc1cc(-c2ccccc2)n2c(n1)nc1ccccc12,4,-6,1,-11,2
CC1CC(C)CN(C(=O)CCC(=O)Nc2nnc(C3CCCCC3)s2)C1 (stereo not drawn),0,7,-3,-1,4
COc1cc(/C=C2/C(=O)ON=C2c2ccccc2)ccc1O,-1,-2,0,-3,37*
CCOC(=O)c1cc2c(=O)n3ccccc3nc2n(CCOC)c1=NC(=O)c1ccncc1,186*,-11,-3,-29,10
COc1ccc(-c2cc3nc(-c4ccccc4)cc(N4CCC5(CC4)OCCO5)n3n2)cc1,28*,0,-1,-6,14
Cc1cc(=O)oc2c3c(cc(OCC(=O)N[C@@H](C)C(=O)O)c12)OC(C)(C)CC3,+,-4,-1,-3,21
C=CCn1c(NC(=O)c2ccco2)nc2ccccc21,0,1,0,4,35*
